Results reported in PubChem BioAssay AID1159580 (chemical genetic matrix, 2015).
The campaign covered roughly 5,500 compounds. About 2,000 (36%) were called active. About 18% were inconclusive and are not listed. No stated cut-off is given here; in the data, active means normalized growth mostly below about 0.91 (no sharp cut-off); inconclusive means no clear call, values can overlap the other calls; inactive means mostly above about 0.92. The list shows a part of the results.

Experiment: chemical genetic growth profiling, strain panel (AID 1159580);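 further: tested at 20 µM; growth read once vehicle control cultures reached saturation at 30 °C; 1 = growth at the plate median or of vehicle wells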
Details: growth OD

Measured: normalized growth

CC(=O)OCC[C@H](C)CCC=C(C)C
inactive: S. cerevisiae deletion strains, locus YJR043C, strain POL32, stronger effect = lower value 1.01 | S. cerevisiae deletion strains, locus YJR066W, strain TOR1, stronger effect = lower value 0.979 | S. cerevisiae deletion strains, locus YKL009W, strain mrt4, stronger effect = lower value 1.01 | S. cerevisiae deletion strains, locus YKL068W, stronger effect = lower value 1.03 | S. cerevisiae deletion strains, locus YKL085W, strain MDH1 (second series), stronger effect = lower value 1.01 | S. cerevisiae deletion strains, locus YKL085W, strain MDH1, stronger effect = lower value 1.01 | S. cerevisiae deletion strains, locus YKL160W, strain elf1, stronger effect = lower value 0.978 | S. cerevisiae deletion strains, locus YKL190W, strain CNB1, stronger effect = lower value 1.01 | S. cerevisiae deletion strains, locus YKR001C, strain vps1, stronger effect = lower value 1.03 | S. cerevisiae deletion strains, locus YKR026C, strain gcn3, stronger effect = lower value 0.994 | S. cerevisiae deletion strains, locus YKR091W, strain srl3, stronger effect = lower value 0.986 | S. cerevisiae deletion strains, locus YLL001W, strain dnm1, stronger effect = lower value 1.03 | S. cerevisiae deletion strains, locus YLL026W, stronger effect = lower value 1.03 | S. cerevisiae deletion strains, locus YLL041C, strain sdh2, stronger effect = lower value 1.02 | S. cerevisiae deletion strains, locus YLR027C, strain aat2, stronger effect = lower value 1.02 | S. cerevisiae deletion strains, locus YLR039C, strain RIC1, stronger effect = lower value 1.08 | S. cerevisiae deletion strains, locus YLR058C, strain SHM2, stronger effect = lower value 1.02 | S. cerevisiae deletion strains, locus YLR102C, strain apc9, stronger effect = lower value 1.02 | S. cerevisiae deletion strains, locus YLR113W, strain HOG1, stronger effect = lower value 1.05 | S. cerevisiae deletion strains, locus YLR221C, strain rsa3, stronger effect = lower value 1.04 | S. cerevisiae deletion strains, locus YLR258W, strain gsy2, stronger effect = lower value 1.03 | S. cerevisiae deletion strains, locus YLR262C, strain YPT6 (second series), stronger effect = lower value 0.991 | S. cerevisiae deletion strains, locus YLR262C, strain YPT6, stronger effect = lower value 1.09 | S. cerevisiae deletion strains, locus YLR268W, strain sec22, stronger effect = lower value 1.03 | S. cerevisiae deletion strains, locus YLR320W, strain mms22, stronger effect = lower value 1 | S. cerevisiae deletion strains, locus YLR330W, strain CHS5, stronger effect = lower value 1 | S. cerevisiae deletion strains, locus YLR342W, strain FKS1 (second series), stronger effect = lower value 1.01 | S. cerevisiae deletion strains, locus YLR342W, strain FKS1, stronger effect = lower value 0.975 | S. cerevisiae deletion strains, locus YLR357W, strain rsc2, stronger effect = lower value 0.981 | S. cerevisiae deletion strains, locus YLR370C, strain arc18, stronger effect = lower value 0.996 | S. cerevisiae deletion strains, locus YLR371W, strain rom2, stronger effect = lower value 1.02 | S. cerevisiae deletion strains, locus YLR384C, strain iki3, stronger effect = lower value 0.971 | S. cerevisiae deletion strains, locus YLR418C, strain cdc73, stronger effect = lower value 1.02 | S. cerevisiae deletion strains, locus YML016C, strain PPZ1, stronger effect = lower value 1.02 | S. cerevisiae deletion strains, locus YML032C, strain rad52, stronger effect = lower value 1.03 | S. cerevisiae deletion strains, locus YML120C, strain ndi1, stronger effect = lower value 0.988 | S. cerevisiae deletion strains, locus YML124C, strain tub3, stronger effect = lower value 1.02 | S. cerevisiae deletion strains, locus YMR058W, strain fet3, stronger effect = lower value 0.989 | S. cerevisiae deletion strains, locus YMR078C, strain ctf18, stronger effect = lower value 1.04 | S. cerevisiae deletion strains, locus YMR125W, strain sto1, stronger effect = lower value 0.985 | S. cerevisiae deletion strains, locus YMR129W, stronger effect = lower value 0.985 | S. cerevisiae deletion strains, locus YMR205C, strain PFK2, stronger effect = lower value 1.01 | S. cerevisiae deletion strains, locus YMR223W, strain ubp8, stronger effect = lower value 1.04 | S. cerevisiae deletion strains, locus YMR231W, strain pep5, stronger effect = lower value 0.983 | S. cerevisiae deletion strains, locus YMR307W, strain GAS1, stronger effect = lower value 1.05 | S. cerevisiae deletion strains, locus YNL067W, strain RPL9B, stronger effect = lower value 1.02 | S. cerevisiae deletion strains, locus YNL071W, strain lat1, stronger effect = lower value 0.989 | S. cerevisiae deletion strains, locus YNL153C, strain GIM3, stronger effect = lower value 1.01 | S. cerevisiae deletion strains, locus YNL183C, strain NPR1, stronger effect = lower value 0.991 | S. cerevisiae deletion strains, locus YNL209W, strain ssb2, stronger effect = lower value 0.979 | S. cerevisiae deletion strains, locus YNL233W, strain BNI4, stronger effect = lower value 1.01 | S. cerevisiae deletion strains, locus YNL248C, strain rpa49, stronger effect = lower value 0.984 | S. cerevisiae deletion strains, locus YNL250W, strain rad50, stronger effect = lower value 1.03 | S. cerevisiae deletion strains, locus YNL271C, strain bni1, stronger effect = lower value 1.02 | S. cerevisiae deletion strains, locus YNL298W, strain CLA4, stronger effect = lower value 1.05 | S. cerevisiae deletion strains, locus YNL307C, strain MCK1, stronger effect = lower value 1.04 | S. cerevisiae deletion strains, locus YNL322C, strain KRE1 (second series), stronger effect = lower value 0.974 | S. cerevisiae deletion strains, locus YNL322C, strain KRE1, stronger effect = lower value 1.01 | S. cerevisiae deletion strains, locus YNR049C, strain mso1, stronger effect = lower value 0.996 | S. cerevisiae deletion strains, locus YNR052C, strain pop2, stronger effect = lower value 1.01 | S. cerevisiae deletion strains, locus YOL012C, strain htz1 1.25 | S. cerevisiae deletion strains, locus YOL147C, strain pex11, stronger effect = lower value 1.03 | S. cerevisiae deletion strains, locus YOR001W, strain rrp6, stronger effect = lower value 1.02 | S. cerevisiae deletion strains, locus YOR061W, strain CKA2, stronger effect = lower value 1.01 | S. cerevisiae deletion strains, locus YOR069W, strain VPS5, stronger effect = lower value 1 | S. cerevisiae deletion strains, locus YOR070C, strain gyp1, stronger effect = lower value 0.994 | S. cerevisiae deletion strains, locus YOR080W, strain dia2, stronger effect = lower value 0.968 | S. cerevisiae deletion strains, locus YOR083W, strain WHI5, stronger effect = lower value 0.972 | S. cerevisiae deletion strains, locus YOR106W, strain vam3, stronger effect = lower value 0.971 | S. cerevisiae deletion strains, locus YOR136W, strain idh2, stronger effect = lower value 1.02 | S. cerevisiae deletion strains, locus YOR144C, strain elg1, stronger effect = lower value 1.03 | S. cerevisiae deletion strains, locus YOR184W, strain ser1, stronger effect = lower value 1.02 | S. cerevisiae deletion strains, locus YOR231W, strain MKK1, stronger effect = lower value 1.06 | S. cerevisiae deletion strains, locus YOR265W, strain rbl2, stronger effect = lower value 0.995 | S. cerevisiae deletion strains, locus YOR270C, strain vph1, stronger effect = lower value 1.03 | S. cerevisiae deletion strains, locus YOR290C, strain snf2, stronger effect = lower value 0.997 | S. cerevisiae deletion strains, locus YOR316C, strain cot1, stronger effect = lower value 1.02 | S. cerevisiae deletion strains, locus YPL051W, strain arl3, stronger effect = lower value 0.99 | S. cerevisiae deletion strains, locus YPL078C, strain atp4, stronger effect = lower value 0.967 | S. cerevisiae deletion strains, locus YPL106C, strain sse1, stronger effect = lower value 0.949 | S. cerevisiae deletion strains, locus YPL240C, strain hsp82, stronger effect = lower value 0.99 | S. cerevisiae deletion strains, locus YPL256C, strain CLN2, stronger effect = lower value 0.997 | S. cerevisiae deletion strains, locus YPR119W, strain clb2, stronger effect = lower value 1.02 | S. cerevisiae deletion strains, locus YPR141C, strain kar3, stronger effect = lower value 1.03 | S. cerevisiae deletion strains, locus YPR163C, strain tif3, stronger effect = lower value 1.02 | S. cerevisiae deletion strains, locus YPR167C, strain met16, stronger effect = lower value 1.02 | S. cerevisiae deletion strains, strain wtn01, stronger effect = lower value 1.02 | S. cerevisiae strains, strain wild type, stronger effect = lower value 1
